Values joined by “and” are separate entries in the source; they are usually repeats but may differ in a detail not shown here. Equal values may be shown once. The panel holds about 79,000 compounds, 15% with a hit somewhere; the sample as a whole holds those more often. A structure can be active in one record and inactive in another. Active and inactive are the calls of the source. Cut-off read from the data, not from the text of the source: active = growth inhibition above about 70%; inactive = the rest.
Columns and labels:
[1] = NCI Yeast Anticancer Drug Screen. Data for the mlh1 strain (AID 171);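 note: 0% = growth of vehicle-treated control cultures of the same strain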; conditions: S. cerevisiae mlh1 strain growth inhibition, stronger effect = higher value
Method in brief: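 Read-out: growth inhibition versus vehicle controls. Strain: engineered yeast with a defined DNA repair or cell cycle defect, compound-treated.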

[2] = NCI Yeast Anticancer Drug Screen. Data for the sgs1 strain (AID 173);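 note: 0% = growth of vehicle-only control cultures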; conditions: S. cerevisiae sgs1 mutant, stronger effect = higher value
Method in brief: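 Read-out: yeast growth inhibition relative to vehicle controls, following compound exposure of a strain with a defined DNA repair/cell cycle alteration.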

[3] = NCI Yeast Anticancer Drug Screen. Data for the mlh1 rad18 strain (AID 175); conditions: S. cerevisiae mlh1 rad18 strain growth inhibition, stronger effect = higher value
Method in brief: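 Yeast w/ defined DNA-repair lesions; compound exposure; growth vs vehicle controls → % inhibition.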

[4] = NCI Yeast Anticancer Drug Screen. Data for the rad18 strain (AID 177); conditions: S. cerevisiae rad18 mutant growth inhibition, stronger effect = higher value
Method in brief: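 Readout: growth inhibition vs vehicle controls. Cells: genetically altered yeast strain, DNA repair defect.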

[5] = NCI Yeast Anticancer Drug Screen. Data for the rad52 strain (AID 147);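 note: 0% = growth of vehicle-treated control cultures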; conditions: S. cerevisiae rad52 mutant growth inhibition, stronger effect = higher value
Method in brief: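 Read-out: growth inhibition versus vehicle-treated controls. Cells were a DNA repair-deficient yeast strain treated with compounds.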

[6] = NCI Yeast Anticancer Drug Screen. Data for the wt1 strain (AID 149);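 note: 0% = growth of vehicle-treated wt1 cultures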; conditions: S. cerevisiae wt1 strain (SPY 50644) growth inhibition, stronger effect = higher value
Method in brief: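 Readout: yeast growth inhibition, normalised to vehicle controls, in the wt1 strain exposed to test compounds.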

[7] = NCI Yeast Anticancer Drug Screen. Data for the rad50EPP+ strain (AID 151);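 note: 0% = growth of vehicle-treated control cultures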; conditions: S. cerevisiae rad50 mutant strain, stronger effect = higher value
Method in brief: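 Growth inhibition read against vehicle controls in rad50EPP+ yeast, a strain altered in DNA damage repair, after compound exposure.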

[8] = NCI Yeast Anticancer Drug Screen. Data for the rad50 strain (AID 155);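 note: 0% = growth of vehicle-only cultures of the same strain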; conditions: S. cerevisiae rad50 strain growth inhibition, stronger effect = higher value
Method in brief: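 Compounds were tested on a yeast strain with an engineered DNA damage repair alteration; the reported value is growth inhibition normalised to vehicle treatment.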

[9] = NCI Yeast Anticancer Drug Screen. Data for the mec2-1 strain (AID 157); conditions: S. cerevisiae mec2-1 strain, stronger effect = higher value
Method in brief: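 Yeast mec2-1 mutant treated with compound. Readout: growth inhibition vs vehicle controls.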

[10] = NCI Yeast Anticancer Drug Screen. Data for the rad14 strain (AID 159);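 note: 0% = growth of vehicle-treated control cultures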; conditions: S. cerevisiae rad14 strain growth inhibition, stronger effect = higher value
Method in brief: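 Compound-treated yeast with a defined DNA-repair lesion; growth inhibition normalised to vehicle-treated cultures.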

[11] = NCI Yeast Anticancer Drug Screen. Data for the sgs1 mgt1 strain (AID 161);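 note: 0% = growth of cultures given vehicle only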; conditions: S. cerevisiae sgs1 mgt1 strain, stronger effect = higher value
Method in brief: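 Mutant yeast exposed to compound; growth scored against vehicle-only wells.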

[12] = NCI Yeast Anticancer Drug Screen. Data for the CLN2oe strain (AID 163);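 note: 0% = growth of vehicle-only control cultures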; conditions: S. cerevisiae CLN2oe strain, stronger effect = higher value
Method in brief: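 Read-out: yeast growth inhibition, expressed relative to vehicle-only controls. The strain bears an engineered cell-cycle alteration.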

[13] = NCI Yeast Anticancer Drug Screen. Data for the cln2 rad14 strain (AID 165);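 note: 0% = growth equal to vehicle treated cultures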; conditions: S. cerevisiae cln2 rad14 strain, stronger effect = higher value
Method in brief: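 cln2 rad14 yeast strain; compound exposure; growth inhibition read vs vehicle controls.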

[14] = NCI Yeast Anticancer Drug Screen. Data for the bub3 strain (AID 167); conditions: S. cerevisiae bub3 mutant strain, stronger effect = higher value
Method in brief: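 Growth of a checkpoint-deficient yeast mutant is measured after compound exposure. Values represent inhibition relative to vehicle.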

[15] = NCI Yeast Anticancer Drug Screen. Data for the wt2 strain (AID 169);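 note: 0% = growth of vehicle-treated yeast cultures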; conditions: S. cerevisiae wt2 strain growth inhibition, stronger effect = higher value
Method in brief: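 Read-out: growth inhibition versus vehicle-treated control cultures after compound exposure of the yeast strain.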

[16] = at 5.0 µM (retest, dose inferred, filed as 0.5)
[17] = at 50.0 µM (retest, dose inferred, filed as 5.0)

Measured: growth inhibition

CC(C)c1cccc(O)c(=O)c1
inactive: [1]; at 1.2 µM -6% | [1]; at 3.7 µM -1% | [1]; at 11.0 µM 2% | [1]; at 33.0 µM 46% | [2]; at 1.2 µM -3% | [2]; at 3.7 µM -11% | [2]; at 11.0 µM -1% | [2]; at 33.0 µM 60% | [3]; [16] -3% and 7% | [4]; at 1.2 µM -6% | [4]; at 3.7 µM 1% | [4]; at 11.0 µM 2% | [4]; at 33.0 µM 18%
active: [1]; at 100.0 µM 99% | [2]; at 100.0 µM 98% | [3]; at 50.0 µM 98.4% and 91.7% | [4]; at 100.0 µM 98%
40% (inactive) and 99% (active): [3]; [17]

CNc1nc(C)nc2c1cnn2-c1ccc([N+](=O)[O-])cc1
inactive: [5]; at 1.2 µM -1% | [5]; at 3.7 µM -6% | [5]; at 11.0 µM 10% | [5]; at 33.0 µM 26% | [5]; at 100.0 µM 41% | [6]; at 1.2 µM 3% | [6]; at 3.7 µM 1% | [6]; at 11.0 µM 13% | [6]; at 33.0 µM 12% | [6]; at 100.0 µM 15% | [7]; at 1.2 µM 11% | [7]; at 3.7 µM 17% | [7]; at 11.0 µM 42% | [7]; at 33.0 µM 63% | [7]; at 100.0 µM 69% | [8]; at 1.2 µM -2% | [8]; at 3.7 µM -5% | [8]; [16] 1% | [8]; at 11.0 µM 16% | [8]; at 33.0 µM 68% | [9]; at 1.2 µM 0% | [9]; at 3.7 µM 0% | [9]; [16] -2% | [9]; at 11.0 µM 2% | [9]; at 33.0 µM -1% | [9]; [17] 31% | [9]; at 50.0 µM -1.35% | [9]; at 100.0 µM -2% | [10]; at 1.2 µM 11% | [10]; at 3.7 µM 2% | [10]; at 11.0 µM 22% | [10]; at 33.0 µM 24% | [10]; at 100.0 µM 25% | [11]; [16] 2% | [11]; at 50.0 µM 69.7% | [12]; at 1.2 µM -6% | [12]; at 3.7 µM -5% | [12]; at 11.0 µM -5% | [12]; at 33.0 µM -6% | [12]; at 100.0 µM -8% | [13]; [16] -4% | [13]; [17] 30% | [13]; at 50.0 µM 2% | [14]; at 1.2 µM -5% | [14]; at 3.7 µM -2% | [14]; [16] -2% | [14]; at 11.0 µM -12% | [14]; at 33.0 µM -12% | [14]; [17] 2% | [14]; at 50.0 µM -13.3% | [14]; at 100.0 µM -14% | [15]; at 1.2 µM -4% | [15]; at 3.7 µM 9% | [15]; at 11.0 µM 13% | [15]; at 33.0 µM 24% | [15]; at 100.0 µM 16% | [1]; at 1.2 µM -5% | [1]; at 3.7 µM -1% | [1]; at 11.0 µM 0% | [1]; at 33.0 µM -1% | [1]; at 100.0 µM -1% | [2]; at 1.2 µM 5% | [2]; at 3.7 µM 4% | [2]; at 11.0 µM 44% | [2]; at 33.0 µM 69% | [3]; [16] -8% | [3]; at 50.0 µM 57.5% | [4]; at 1.2 µM -1% | [4]; at 3.7 µM 16% | [4]; at 11.0 µM 49%
active: [8]; [17] 76% | [8]; at 50.0 µM 79.2% | [8]; at 100.0 µM 88% | [11]; [17] 83% | [2]; at 100.0 µM 80% | [3]; [17] 91% | [4]; at 33.0 µM 89% | [4]; at 100.0 µM 92%

CN(NC(=O)/C(=C/c1ccc(O)cc1)NC(=O)c1ccccc1)c1ccnc2cc(Cl)ccc12
active: [5]; at 100.0 µM 79% | [8]; at 50.0 µM 80.1% | [8]; at 100.0 µM 81% | [9]; at 100.0 µM 72% | [15]; at 100.0 µM 70% | [1]; at 100.0 µM 81% | [2]; at 100.0 µM 83% | [3]; at 50.0 µM 80.3%
inactive: [5]; at 1.2 µM 2% | [5]; at 3.7 µM 9% | [5]; at 11.0 µM 35% | [5]; at 33.0 µM 60% | [6]; at 1.2 µM 3% | [6]; at 3.7 µM 4% | [6]; at 11.0 µM 11% | [6]; at 33.0 µM 40% | [6]; at 100.0 µM 69% | [7]; at 1.2 µM -2% | [7]; at 3.7 µM 3% | [7]; at 11.0 µM 14% | [7]; at 33.0 µM 34% | [7]; at 100.0 µM 42% | [8]; at 1.2 µM -2% | [8]; at 3.7 µM -4% | [8]; [16] 6% | [8]; at 11.0 µM 15% | [8]; at 33.0 µM 68% | [8]; [17] 20% | [9]; at 1.2 µM 1% | [9]; at 3.7 µM 4% | [9]; [16] 15% | [9]; at 11.0 µM 12% | [9]; at 33.0 µM 44% | [9]; [17] 2% | [9]; at 50.0 µM 46.9% | [10]; at 1.2 µM 0% | [10]; at 3.7 µM 2% | [10]; at 11.0 µM 13% | [10]; at 33.0 µM 38% | [10]; at 100.0 µM 60% | [11]; [16] 9% | [11]; [17] 9% | [11]; at 50.0 µM 51.1% | [12]; at 1.2 µM 6% | [12]; at 3.7 µM 3% | [12]; at 11.0 µM 13% | [12]; at 33.0 µM 39% | [12]; at 100.0 µM 65% | [13]; [16] -3% | [13]; [17] 2% | [13]; at 50.0 µM -2.45% | [14]; at 1.2 µM -1% | [14]; at 3.7 µM 4% | [14]; [16] 21% | [14]; at 11.0 µM 16% | [14]; at 33.0 µM 43% | [14]; [17] 65% | [14]; at 50.0 µM 55.1% | [14]; at 100.0 µM 68% | [15]; at 1.2 µM -3% | [15]; at 3.7 µM -1% | [15]; at 11.0 µM 11% | [15]; at 33.0 µM 47% | [1]; at 1.2 µM 1% | [1]; at 3.7 µM 4% | [1]; at 11.0 µM 21% | [1]; at 33.0 µM 64% | [2]; at 1.2 µM 2% | [2]; at 3.7 µM 4% | [2]; at 11.0 µM 14% | [2]; at 33.0 µM 67% | [3]; [16] 1% | [3]; [17] 2%
